IL-1B inflam inh – blocks inflammasome-driven IL-1 beta release. THP-1 LPS/ATP IL-1B secretion, AlphaLISA, 16 h; stronger effect = lower value. AID 743279. actives 4.7% (n = 360,000). activity change, % at 57.5 µM; in the data active = activity change below about -50%; inconclusive = mostly about -30% to -49%
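THP-1 cells pretreated 1 hr with compounds (up to 57.5 uM final), then stimulated with LPS (250 ng/mL final) plus ATP (1.25 mM final); secreted IL-1B measured by AlphaLISA after 16 hr, decreased signal indicating inhibition.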
TDP1 cell CPT – DT40-hTDP1 cell growth loss with CPT. chicken DT40 Tdp1-/-;hTDP1 cells + 20 nM CPT, ATP luminescence, 48 h. actives 12% (n = 420,000). AID 686979. Potency, µM (titrated, usually from 46.2 µM), inactives show at the top dose activity change, negative = growth inhibition, hits mostly inhibitors; also: potency is read from the fitted curve at half-maximal effect; nearly all actives have a fitted effect of over 55% in size
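Chicken DT40 Tdp1-/- cells stably complemented with human TDP1 were seeded at 400 cells/well in medium containing 20 nM camptothecin, exposed to pin-transferred compounds, and grown at 37 °C for at least 48 hr. Viability was read as ATP luminescence.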
DT40 TDP1 no CPT – qHTS for Inhibitors of human tyrosyl-DNA phosphodiesterase 1 (TDP1): qHTS in cells in absence of CPT | DT40 Tdp1-/- hTDP1 cells, no CPT, ATP luminescence, 48 h | Potency, µM (series often up to 46.2 µM), without a hit: at the top dose activity change, negative = growth inhibition, usual class: inhibitors | actives 15% (n = 420,000); also: potency is read from the fitted curve at half-maximal effect; nearly all actives have a fitted effect of over 55% in size
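Seeded 400 DT40-hTDP1 cells/well (vehicle DMSO, no 20 nM CPT); pinned compounds; ≥48 hr at 37 °C; CellTiter-Glo luminescence as viability measure.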
ELG1 DNA repair – inhibitors of ELG1-dependent DNA repair in HEK293T cells; AID 504467; HEK293T ELG1-luciferase reporter, luminescence, 16 h; DNA damage induced by 5-fluorouridine; Potency, µM (highest dose often 46.1 µM), for the others: at the top dose activity change, negative = inhibition, hits mostly inhibitors; actives 2.3% (n = 330,000); also: potency is read from the fitted curve at half-maximal effect; nearly all actives have a fitted effect of over 55% in size
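Step one: seed 2,000 cells per well. Step two: pin-transfer compound or DMSO alongside 5-fluorouridine. Step three: incubate 16 hr, 37 °C, 5% CO2. Step four: add ONE-Glo, wait 30 min, read luminescence.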
RORgamma inh – inhibitors of mouse ROR gamma transcriptional activity | actives 5.4% (n = 310,000) | Drosophila S2 Gal4-RORgamma UAS-luciferase reporter, 20 h | P51450 | Potency, µM (highest dose often 53.6 µM), without a hit: at the top dose activity change, negative = inhibition, actives largely listed as inhibitors; also: potency is read from the fitted curve at half-maximal effect; nearly all actives have a fitted effect of over 60% in size
Target sequence (P51450 whole entry, looked up, the tested form may be a part): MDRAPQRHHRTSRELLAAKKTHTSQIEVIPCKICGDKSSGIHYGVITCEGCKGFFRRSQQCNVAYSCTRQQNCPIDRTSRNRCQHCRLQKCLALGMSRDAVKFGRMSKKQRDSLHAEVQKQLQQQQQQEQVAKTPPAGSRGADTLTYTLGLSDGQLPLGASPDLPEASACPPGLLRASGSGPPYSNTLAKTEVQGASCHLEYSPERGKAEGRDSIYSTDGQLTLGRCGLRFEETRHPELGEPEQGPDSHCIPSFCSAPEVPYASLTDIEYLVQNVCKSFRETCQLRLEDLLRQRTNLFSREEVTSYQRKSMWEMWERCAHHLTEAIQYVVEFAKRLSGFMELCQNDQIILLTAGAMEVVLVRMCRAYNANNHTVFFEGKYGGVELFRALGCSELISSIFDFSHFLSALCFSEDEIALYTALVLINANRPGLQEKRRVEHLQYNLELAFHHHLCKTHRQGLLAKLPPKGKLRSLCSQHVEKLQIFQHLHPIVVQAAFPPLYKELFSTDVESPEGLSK
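Luciferase reporter read in Schneider cells carrying Gal4-RORγ (mouse) and UAS-Photinus luciferase; cells given compound 1 h before 700 uM copper sulfate induction, then incubated 20 h at ambient temperature.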
VP16 counter – inhibits Gal4-VP16 luciferase reporter, ROR gamma counter-screen; actives 3.5% (n = 310,000); AID 2546; Potency, µM (highest dose often 53.6 µM), without a hit: at the highest dose activity, negative = inhibition, hits mostly inhibitors; Drosophila S2 Gal4-VP16 UAS-luciferase, luminescence, 20 h;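 also: Gal4-VP16 expression switched on by copper sulfate through the metallothionein promoter; potency is read from the fitted curve at half-maximal effect; nearly all actives have a fitted effect of over 50% in size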
* = called active by the depositor; ? = inconclusive; . = no result given; [ ] = dose if it differs, or a comment. Most compounds without a hit are left out; they make up all but 21% or so of the library. Unless noted, calls follow the shape of the dose curve; as a rule, active = well fitted curve in the direction sought with a large enough effect; inconclusive = small, poorly fitted or top-dose-only effect, or another doubt; inactive = no such curve, though single readings can be large; an effect the other way counts as inactive or inconclusive. % is scaled to controls: 0 for no effect and ±100 for the full control effect.

SMILES | IL-1B inflam inh | TDP1 cell CPT | DT40 TDP1 no CPT | ELG1 DNA repair | RORgamma inh | VP16 counter
O=C(COC(=O)c1ccco1)Nc1ccccc1[N+](=O)[O-] | 22 | 8% | 9% | 16% | ? | 16%
CCOC(=O)N1CCN(C(=O)c2ccc(OC)cc2)CC1 | -12 | 0% | -18% | 9% | 1% | 3%
Cc1ccc(S(=O)(=O)Nc2cccc(C(=O)NCC(c3ccco3)N(C)C)c2)cc1F (stereo not drawn) | -8 | ? | 21µM* | 0% | . | .
O=C(c1ncn(Cc2ccccc2)c1C(=O)N1CCc2ccccc2C1)N1CCc2ccccc2C1 | 25 | ? | -21% | -4% | . | .
COc1ccc(N2CC(O)=C(c3nc(-c4ccc(F)cc4)cs3)C2=N)cc1OC | -1 | ? | 18µM* | 13µM* | ? | 1%
COc1cc2c(C(=O)NCc3ccc(C)o3)cn(CC(C)C)c(=O)c2cc1OC | 5 | -23% | ? | ? | 28% | 7%
COc1ccc(N(CC(=O)NCCSCc2ccccc2C)S(=O)(=O)c2ccccc2)cc1 | -19 | 16µM* | 16µM* | ? | -9% | -18%
C=Cc1ccc([C@H]2N[C@@H](C(=O)O)CC[C@@H]2C)cc1 | . | . | . | . | 11%[10 µM] | -4%[10 µM]
Cc1ccc(-c2ccc3c(c2)O[C@H](CN(C)Cc2cncnc2)[C@@H](C)CN([C@H](C)CO)S3(=O)=O)cc1 | -29 | ? | 23µM* | . | . | .
O=C1[C@@H](Oc2ccccc2)[C@@H](c2ccccc2)N1c1cccnc1 | 7 | ? | 13µM* | . | . | .
Cc1noc2ncc(C(=O)c3cc(F)ccc3O)cc12 | 25 | -14% | -21% | -1% | 29% | 1%
O=C(O)c1ccc(N/N=C2/CCCc3ccccc32)cc1 | 24 | -12% | 5% | ? | 1% | 0%
O=C(CSc1nnc(NC2CC2)s1)c1ccc[nH]1 | 14 | 6% | 0% | ? | . | .
CC(C)Sc1nc(NCc2ccco2)c2c3c(sc2n1)COC(C)(C)C3 | -17 | 26µM* | 15µM* | 17% | 32% | ?
O=C(CCCN1C(=O)/C(=C/c2ccccc2Cl)SC1=S)NNC(=O)c1ccccc1Cl | 19 | ? | 21µM* | ? | 1µM* | 2.8µM*
CCCn1c2ccccc2c2cnn(CC(=O)O)c(=O)c21 | 3 | -3% | -6% | 2% | -1% | 3%
CC(C)Nc1nc(NC(C)C)nc(N(C#N)CCOc2ccc(Cl)cc2Cl)n1 | -13 | 18µM* | ? | ? | ? | ?
COc1ccc(CNC(=O)CN(C(=O)c2cc3sccc3n2C)C2CCCC2)cc1 | ? | ? | 13µM* | ? | 7% | -27%
CC1=NOC(=O)/C1=C\c1ccc(-c2ccc(Cl)cc2Cl)o1 | -62* | 13µM* | 12µM* | -17% | 2% | ?
COc1ccc(NC(c2nnc(-c3ccccc3)o2)c2ccccc2F)cc1Cl (stereo not drawn) | . | -30% | -41% | . | . | .
CN(C)S(=O)(=O)c1cccc(NC(=O)c2cc(-c3cccs3)nn2-c2ccccc2)c1 | 0 | ? | 15µM* | ? | 34% | ?
CSC[C@@H]1NC(=S)N(c2ccc(C)cc2)C1=O | 0 | 5.2µM* | 2.3µM* | -23% | 28% | -29%
CCc1ccc(-c2nc(C(N)=O)c3[nH]c(=O)n(-c4ccccc4OC)c3n2)cc1 | 48 | 2.3µM* | 2.6µM* | -28% | ? | -5%
O=C(O)CCNC(=S)Nc1cccc(F)c1 | 25 | 0% | 10% | 4% | -7% | 0%
O=C(NCCCc1ccccc1)[C@@H]1Cc2ccccc2CN1 | 25 | -19% | -11% | 3% | 1% | 0%
SMILES | IL-1B inflam inh | TDP1 cell CPT | DT40 TDP1 no CPT | ELG1 DNA repair | RORgamma inh | VP16 counter
Cc1cc(C)c(COCc2cc(/C=N/O)c(C)cc2C)cc1/C=N/O | -83* | ? | ? | ? | -43% | -29%
CNC(=O)c1[nH]cnc1C(=O)N[C@@H](C)C(=O)OC(C)(C)C | 7 | 0% | -11% | -13% | -42% | -1%
Cc1ccc(S(=O)(=O)c2cn(CC(=O)Nc3ccc4c(c3)OCO4)c3ccc(F)cc3c2=O)cc1 | . | -26% | -30% | . | . | .
c1ccc(CN2CCC(N3CCN(Cc4ccc5c(c4)OCO5)CC3)CC2)cc1 | -27 | ? | 18µM* | ? | 9% | 4%
COc1ccc(-c2cccc([C@H]3[C@@H]4C=CCC[C@@]4(C)C(=O)N3Cc3ccccc3)c2)cc1 | -16 | 23µM* | 16µM* | ? | 14% | 4%
CCNc1nc(OCC)nc(N2CCC(Cc3ccccc3)CC2)n1 | 5 | -23% | ? | -1% | 5.6µM* | 4µM*
COc1cc(OC)c(Nc2nc3ccc(C)cc3n3nnnc23)cc1Cl | . | -6% | -4% | . | . | .
O=C(N/N=C/c1cccc(OC2CSC2)c1)c1ccccc1O | 10 | -9% | -3% | ? | 13µM* | 0%
O=C(COCc1cc(-c2ccco2)on1)Nc1cccc(Cl)c1Cl | . | ? | -10% | . | . | .
Cn1c(=O)c2cc(NC(=O)CCc3ccccc3)ccc2n1-c1ccccc1F | 40 | 12µM* | 13µM* | . | . | .
Cc1cc(C)cc(NS(=O)(=O)c2cnc(Cl)c(Cl)c2)c1 | 2 | ? | ? | -4% | ? | -12%
Cc1cnc(CNc2ncncc2-c2ccccc2C#N)cn1 | . | 3% | 0% | . | -36% | 0%
COc1ccc(-n2cnc3cc(C(=O)NCC4CCCO4)ccc32)cc1 (stereo not drawn) | -7 | -9% | 21% | 18% | -9% | 0%
COc1ccc([N+](=O)[O-])cc1N(CC(=O)N(C)C)S(C)(=O)=O | 3 | 3% | 0% | 0% | -2% | -18%
COc1ccc(/C=C2\CCC(C3CCCC3)C2=O)c(OC)c1OC (stereo not drawn) | -8 | ? | 18µM* | 21% | 29% | 4%
C=CCn1c2ccccc2c(=O)c2cc(C#Cc3cc(OC)cc(OC)c3)ccc21 | 0 | 16µM* | ? | 24% | . | .
CC1CCCN(C(=O)c2ccc(CSc3nc4ccncc4n3Cc3ccccc3)cc2)C1 (stereo not drawn) | . | 16µM* | 23µM* | . | . | .
Cc1cc(N2CCN(C)CC2)nc2ccc(NC(=S)N3CCN(c4ccc(Cl)cc4)CC3)cc12 | 38 | 9.2µM* | ? | -13% | ? | ?
COc1cc(NC(=S)Nc2cccnc2)cc(OC)c1 | -5 | -15% | ? | 7% | 10µM* | ?
O=C1[C@@H](Oc2ccccc2)[C@@H](c2ccncc2)N1c1ccccc1 | -18 | ? | 18µM* | ? | . | .

Source: PubChem BioAssay
